We go through 8 molecules from the supplement of paper PMC10105736.

What all share (assay): MAPPIT interaction score (arbitrary units); higher = stronger binary interaction signal, active = hit call of the paper
The target of one assay is sqd. Particulars: MAPPIT configuration: N-C; pair source set: Lit-BM-16.
In the next assay the target is tup. The conditions noted are these: MAPPIT configuration: N-N; pair source set: Curagen_low_conf.
The target of another assay is yip2. Particulars: MAPPIT configuration: N-N; pair source set: Curagen_high_conf.
The next assay deals with sip2. The conditions noted are these: MAPPIT configuration: N-N; pair source set: Curagen_low_conf.
Another assay has as its target spir. The conditions noted are these: pair source set: RRS.
The target of another assay is up. Particulars: MAPPIT configuration: N-N; pair source set: RRS.
Another assay has as its target saturn. Particulars: MAPPIT configuration: N-C; pair source set: screen_4.
Another assay concerns the target sw. The conditions noted are these: pair source set: Lit-BM-16.

A number with no mark means an inactive call.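 How the source made its calls: active = MAPPIT score above the 99th percentile of random reference set scores in the same batch; inactive = at or below it.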
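Further: HEK293T cells with Epo stimulation, STAT-responsive firefly luciferase reporter, fold induction versus unstimulated cells divided by the larger fold induction of two negative controls lacking either bait or prey.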

B1: Hrb27C (protein)
chain: MEEDERGKLFVGGLSWETTQENLSRYFCRFGDIIDCVVMKNNESGRSRGFGFVTFADPTNVNHVLQNGPHTLDGRTIDPKPCNPRTLQKPKKGGGYKVFLGGLPSNVTETDLRTFFNRYGKVTEVVIMYDQEKKKSRGFGFLSFEEESSVEHVTNERYINLNGKQVEIKKAEPRDGSGGQNSNNSTVGGAYGKLGNECSHWGPHHAPINMMQGQNGQMGGPPLNMPIGAPNMMPGYQGWGTSPQQQQYGYGNSGPGSYQGWGAPPGPQGPPPQWSNYAGPQQTQGYGGYDMYNSTSTGAPSGPSGGGSWNSWNMPPNSAGPTGAPGAGAGTATDMYSRAQAWATGGPSTTGPVGGMPRTGPGNSASKSGSEYDYGGYGSGYDYDYSNYVKQEGASNYGAGPRSAYGNDSSTQPPYATSQAV
For B1, the MAPPIT interaction score in the assay with sqd is 2.4.

B2: Fcp3C (protein)
chain: MDGAKAEVFSVSVDTKMGAFKNSLLLLTLLLAIHLEASKIVYKKPLYGNSNIIKDKRIKTKPVKLETSTMSSTGVASSSTTAEEDWPTAVEFVIMTTPASELEASTETIGNNGTTETTVGEAPIIGSSEGSTRSMEPTTASPLMSTNPSSSSSLVSTIPLPPTAGLPVQDNQPVPCTCGVFLSSQIPNGLPTKPLIHQELDHMFPCNAIGRKQCQTKCLETIVQHLPNSANIVCSALGHDCHKERAYLFIKNCHNQWVNTNLQAGREYCCRSGVPYRCPLMG
Consider B2, for which the MAPPIT interaction score with tup was -0.265.

B3: swa (protein)
chain: MSLQDESFPTDELFDQLNNLSSSGARNTWFAEHHKPAVFERDTAPFLEICYADPDFDADGDVANKSAKTCVSDPVGRDQEDEDDYDEDVDGDDHKLGCEKAPLGSGRSSKAVSYQDIHSAYTKRRFQHVTSKVGQYIAEIQAQDQKRRNVKFAGFQRVNSMPESLTPTLQQVYVHDGDFKVDKNCQTHSNSDSNYNSNSNNSSSSFDRLLAENESLQQKINSLRVEAKRLQGFNEYVQERLDRKTDDFVKMKCNFETLRTELSECQQKLRRQQDNSQHHFMYHIRSATSAKATQTDFLVDTIPASGNVLVTPHPLGDLTYNSSKGSIELALLSVAPSARVAQNPVQVQRAIHPQSLDFSSVSTEADGSGSGEHRVETSSRALVRRTPAPNNSETSQPSSNDSAIEVEAHEEERPSSRRQWEQQGELISPRQWGQHEGMYYFDKRNNRVIEVMGFNISQGRNQSHDTIHNQSINDSQTRLLVHSMSMSHLEAHDHFRSKRTTLGSRMLRFLGPCVRCRNGDPLNRSNVTYKDGLPAMPEEEFVDQRNQR
As to B3, the MAPPIT interaction score with yip2 is 1.92.

B4: Mabi (protein)
chain: MEHHQIYRHKKFDMGRKIEKCDLQLKEELISRSGTPCTSRSPFDAANQSVSLGFSDQDADFPPLPKRRRLGSSSSSVSYQSASPIITEAIQDIFKYHVNMVRKFPKKERSPKDQERRNKNTIACRMSRRKKKFDDLQIEQQYKECSDEHLKIAEQSLRARVYLNHLKQLVKQEDHPLVSSRRVPEENTKSNFSIDYLIGGIKQEHA
Take B4: the MAPPIT interaction score with sip2 is 0.378.

B5: Acp1 (protein)
chain: MKFAVAVIFTLALAMGVQSSVIPLLSQVAGHGLSYTAVSGPAVVASPWAVPAAHWPAAVNVASWPPAAIHAAAPAVLAAPAPAVVAAHAPSVVVAPVAHSGVYTAQTRGAIHTAPLAGHIQSVASINAAPAPGTL
Regarding B5, the MAPPIT interaction score in the assay with spir (MAPPIT configuration: N-C) was 0.0271; with spir (MAPPIT configuration: N-N), 0.686.

B6: Pgd (protein)
chain: MSGQADIALIGLAVMGQNLILNMDEKGFVVCAYNRTVAKVKEFLANEAKDTKVIGADSLEDMVSKLKSPRKVMLLVKAGSAVDDFIQQLVPLLSAGDVIIDGGNSEYQDTSRRCDELAKLGLLFVGSGVSGGEEGARHGPSLMPGGHEAAWPLIQPIFQAICAKADGEPCCEWVGDGGAGHFVKMVHNGIEYGDMQLICEAYHIMKSLGLSADQMADEFGKWNSAELDSFLIEITRDILKYKDGKGYLLERIRDTAGQKGTGKWTAIAALQYGVPVTLIGEAVFSRCLSALKDERVQASSVLKGPSTKAQVANLTKFLDDIKHALYCAKIVSYAQGFMLMREAARENKWRLNYGGIALMWRGGCIIRSVFLGNIKDAYTSQPELSNLLLDDFFKKAIERGQDSWREVVANAFRWGIPVPALSTALSFYDGYRTAKLPANLLQAQRDYFGAHTYELLGQEGQFHHTNWTGTGGNVSASTYQA
In the case of B6, the MAPPIT interaction score in the assay with up is 0.146.

B7: ORMDL (protein)
chain: MTSIAGGHGEANPNSSWLSARGFWLAYLLGLLSVHLLFLSVPFVSIPWAWTATNLLHNAAHLYFLHVIKGAPWLSTENDPSRRWTHWEQIDDGVQMTTTRKFLTAVPIVLFLLTCLYTRNNTEHFIPNFISLVVVTLPKLPQFHGVRLFNINKY
For the molecule B7, the MAPPIT interaction score with saturn is 0.115.

B8: DCTN1-p150 (protein)
chain: MSEKNLKVGARVELTGKDLLGTVAYVGMTSFAVGKWVGVVLDEPKGKNSGSIKGQQYFQCDENCGMFVRPTQLRLLEAAPGSRRSIEDVSGATPTAAQPTKARLSSSRTSLSSSRQSLLGSRTQLTTSLSERTASSSSIGPRKSLAPQNSKDKESPSTSLAEGAPAASGGNGAASHASSKRASFVETGFLEILKPQFTPSQPLRSPSFTMPSNSGAEDKVALLEAQKTSAELQAQLADLTEKLETLKQRRNEDKERLREFDKMKIQFEQLQEFRTKIMGAQASLQKELLRAKQEAKDAIEAKEQHAQEMADLADNVEMITLDKEMAEEKADTLQLELESSKERIEELEVDLELLRSEMQNKAESAIGNISGGGDSPGLSTYEFKQLEQQNIRLKETLVRLRDLSAHDKHDIQKLSKELEMKRSEVTELERTKEKLSAKIDELEAIVADLQEQVDAALGAEEMVEQLAEKKMELEDKVKLLEEEIAQLEALEEVHEQLVESNHELELDLREELDLANGAKKEVLRERDAAIETIYDRDQTIVKFRELVQKLNDQLTELRDRNSSNEKESLQDPSLKMVTETIDYKQMFAESKAYTRAIDVQLRQIELSQANEHVQMLTAFMPESFMSRGGDHDSILVILLISRIVFKCDIVVSQTRERFPPVDAITREAVTQGHAVQQYAFKCRLLHYVHSLQCALHQILYGLNSCQPDTLLRAGSSLPEMVAQEKIVDGIIELLKSNQLDENSTTDNIEKCVAFFNAMNSVLLAGEQLLNEIQMIRDCVASLGAACESILSDTAIAKVIIQEAGATSDSVLLIQFLNENMESVRQQVKLIKRRLPSDQHVIKSGLSQHKVEAMRGLAQNISRIMSAMHQATKQSLAAIVSTIESDNAAEHTLPQEKYWALLTASCERIYEQDDRGPTQNFKTLLAQANSDLQLIAQHLLDKEYDIISAANNASNQQKSGAHSTPITQRAQLIKKQLEQKNVLAATLENREADVKQLKVAAKMKQNELSEMQIRKDLAEKKLSVLQNEYEHAVDKWKQKYEETSLQLQLKEKEFEETMDHLQSDIDALESEKSDLRDKLKLNSTTGKVQPGSESHSPHNISLSGNTSTAPGISNVSYSAPAGTAPVVAEEVELLKNAFNQERNQRLRLQAQDMRAKLSQFEPLHVPQPQDQRITALESELTRMKHAWVLSLLQVRSQDSVNSGTRIDAVALQRRNQPVPLKGEISSKASQLASDILTEYLQRKPHRATHGQFASFPTVDVKRVLQI
For the molecule B8, the MAPPIT interaction score in the assay with sw (MAPPIT configuration: N-C) is 0.412; with sw (MAPPIT configuration: N-N) it was -0.153.
